# Only some compounds are listed: those with a hit (about 8.3% of all), similar ones and a draw of the others.
# Giardia killer – Giardia lamblia killing; activity change, % at 7.66 µM, hits read low; Giardia lamblia trophozoite viability; 0.15% of 340,000 active; in the data active = activity change below about -80%; inconclusive = between about -30% and that limit;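 note: parasites exposed to compound for two days anaerobically before the ATP read; % is set by controls: 0 for no effect and ±100 for the full control effect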
#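 Giardia trophozoites, 100 cells per well, were exposed to compounds for 48 hrs at 37 deg C under anaerobic conditions; viability was then read as ATP content by bioluminescence after 15-30 min at room temperature.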
# Gal4-VP16 FLuc – counter-screen for ROR gamma inhibitors: Gal4-VP16 reporter; Potency, µM (series often up to 53.6 µM), for inactives: at the top dose activity, negative = inhibition, actives largely listed as inhibitors; 3.5% of 310,000 active; AID 2546; Drosophila S2 Gal4-VP16 UAS-luciferase, luminescence, 20 h;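 note: Gal4-VP16 expression switched on by copper sulfate through the metallothionein promoter; potency is the fitted concentration of half-maximal effect; % is set by controls: 0 for no effect and ±100 for the full control effect; nearly all actives have a fitted effect of over 50% in size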
# RORg inh – inhibitors of mouse ROR gamma transcriptional activity; Drosophila S2 Gal4-RORgamma UAS-luciferase reporter, 20 h; Potency, µM (titrated, usually from 53.6 µM), inactives show at the highest dose activity change, negative = inhibition, hits mostly inhibitors; 5.4% of 310,000 active; AID 2551; note: potency is the fitted concentration of half-maximal effect; % is set by controls: 0 for no effect and ±100 for the full control effect; nearly all actives have a fitted effect of over 60% in size
# Target sequence (P51450 whole entry, looked up, the tested form may be a part): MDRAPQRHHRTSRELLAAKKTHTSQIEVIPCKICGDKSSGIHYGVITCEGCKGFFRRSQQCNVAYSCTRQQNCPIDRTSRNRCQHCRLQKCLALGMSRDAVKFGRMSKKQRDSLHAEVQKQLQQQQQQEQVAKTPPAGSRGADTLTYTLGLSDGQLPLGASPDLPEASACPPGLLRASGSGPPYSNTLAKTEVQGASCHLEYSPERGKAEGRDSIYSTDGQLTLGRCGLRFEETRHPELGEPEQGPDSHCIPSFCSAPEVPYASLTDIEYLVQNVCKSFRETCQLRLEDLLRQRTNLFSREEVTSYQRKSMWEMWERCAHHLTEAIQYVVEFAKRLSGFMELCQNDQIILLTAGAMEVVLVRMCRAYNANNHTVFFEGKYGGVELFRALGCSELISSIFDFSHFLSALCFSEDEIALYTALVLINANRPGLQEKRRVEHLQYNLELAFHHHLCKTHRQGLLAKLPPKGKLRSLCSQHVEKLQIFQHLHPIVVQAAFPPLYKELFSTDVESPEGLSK
#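 Schneider cells (Drosophila), stable Gal4 DBD–ROR gamma + UAS-luc; 1 hr cmpd preincubation; Cu2+ induction 700 uM final; 20 hr ambient; luminescence.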
# BCR signal inh – chronic active BCR signaling inhibition | ABC-DLBCL IkBa-CBG/CBR reporter, luminescence ratio, 4 h | Potency, µM (series often up to 46.1 µM), without a hit: at the highest dose activity change, negative = inhibition, most hits filed as inhibitors | 0.05% of 340,000 active; active = well fitted inhibition curve with a large enough effect in the signal ratio, with a control signal flat, not every such curve was filed as active; inconclusive = small, poorly fitted or top-dose-only effect, or effect the other way, or a change in a side signal; the % refers to the signal ratio;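 note: potency is the fitted concentration of half-maximal effect; plate controls were basal doxycycline-induced cells for no effect and cells given 10 µM MG132 for full effect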
#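 Doxycycline induced both beetle luciferases in TMD8 lymphoma cells; IKK-driven degradation limits the IkappaBalpha-fused green signal, while red luminescence normalises for cell number and nonspecific effects. Compounds tested up to 46 uM, 4 hrs.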
# SW480 rerep – inducers of DNA re-replication in SW480 colon cancer cells | Potency, µM (top dose mostly 46.1 µM), for the others: top-dose re-replication activation, actives largely listed as activators | SW480 DNA re-replication, Hoechst DNA content imaging, 48 h | 1.8% of 340,000 active; note: potency is the fitted concentration of half-maximal effect; % of control where 0% means no effect; nearly all actives have a fitted effect of over 55% in size
#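 Compounds, transferred as 23 nL by pin tool, were incubated with cells for 48 hr; DNA content per nucleus was then quantified by Hoechst staining and fluorescence plate imaging.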
# MCF10A rereplic – induces DNA re-replication in MCF 10a normal breast cells; MCF 10A DNA re-replication, Hoechst nuclear intensity, 48 h; Potency, µM (doses to about 46.1 µM), for the others: at the highest dose activity, positive = re-replication, most hits filed as activators; 2.9% of 350,000 active; AID 624296; note: potency is the fitted concentration of half-maximal effect; % of control where 0% means no effect; nearly all actives have a fitted effect of over 50% in size
# * hit, by the source's call; ? = inconclusive; . = no result given; [ ] = dose if it differs, or a comment. Unless noted, calls come from the whole dose curve; as a rule, active = well fitted curve in the direction sought with a large enough effect; inconclusive = small, poorly fitted or top-dose-only effect, or another doubt; inactive = no such curve, though single readings can be large; an effect the other way counts as inactive or inconclusive.
SMILES,Giardia killer,Gal4-VP16 FLuc,RORg inh,BCR signal inh,SW480 rerep,MCF10A rereplic
CCCC(=O)NC(C)c1nc(-c2ccc(C)cc2)no1 (configuration not stated),-5,.,.,.,7%,-11%
COc1ccc(/C=C/C(=O)c2c(C)cc(C)[nH]c2=O)c2ccccc12,-8,14µM*,?,0%,?,18µM*
CCCOc1ccc(-c2c(C(=O)N/N=C/c3ccc(C)cc3)nnn2-c2nonc2N)cc1,-26,-13%,?,?,-23%,?
COc1ccc(N2C(=O)/C(=C/c3ccc([N+](=O)[O-])cc3)N=C2C)c(OC)c1,-2,7.9µM*,?,-4%,1%,25%
CCN(CC)CCC(c1ccc(OC)cc1)c1c(OC)cc(OC)c2c(C)cc(=O)oc12 (configuration not stated),42,-16%,-17%,.,.,.
O=S(=O)(NC1c2cccc3cccc(c23)C1N1CCN(CCO)CC1)c1ccccc1 (configuration not stated),0,-3%,-25%,-15%,6%[9.22 µM],23µM*
CCOC(=O)C1CCN(c2ncnc3c2c(-c2ccccc2)cn3-c2ccc(C)c(Cl)c2)CC1,.,.,.,2%,.,.
Cc1ccc(CN2CCc3c(OCc4ccc(F)cc4)cccc3C2=O)cc1,2,?,?,8%,0%,11%
CCC1CSC(Nc2ccc(C(=O)/C=C/c3ccc(Br)cc3)cc2)=N1 (configuration not stated),-8,-18%,39%,-3%,?,16µM*
CCN(CC)CCC(=O)N1c2ccccc2Sc2ccc(Cl)cc21,-8,-1%,20%,?,14µM*,30µM*
CCc1ccc(NC(=O)C(C)OC(=O)Cc2cc(OC)c(OC)c(OC)c2)cc1 (configuration not stated),9,.,.,-13%,0%,5%
COc1ccc2c(c1)[C@H]1[C@H](CO2)[C@H](c2ccccc2)[C@]2(C)C(=O)Nc3cc(C)ccc3C(=O)N12,-11,.,.,0%,?,?
C=CCN1C(=O)C(Cc2ccc(OC)cc2)S/C1=N\N=C\c1cccs1 (configuration not stated),-20,10%,2%,-6%,2%[9.22 µM],7%
S=c1[nH]nc(-c2ccccc2)o1,-8,-3%,26%,?,-3%,-11%
CCN1CCN(C(=O)c2cccc(OC3CCN(S(C)(=O)=O)CC3)c2)[C@@H](C)C1=O,-10,3%,-2%,0%,1%,-4%
CCOC(=O)CSC1=C(C#N)C(c2ccccc2OC)CC(=O)N1 (configuration not stated),10,4%,4%,3%,18µM*,5.2µM*
CCOc1ccc2nc(NCCCNS(=O)(=O)c3ccccc3)c(C#N)cc2c1,4,6%,-26%,?,7.3µM*,2.9µM*
COc1cccc(/C=N/NC(=O)CNC(=O)c2ccc3c(c2)OCCO3)c1O,13,4.5µM*,0.63µM*,1%,?,?
CC(C)(C)NC(=O)c1ccc2c(c1)N(CC(=O)N1CCCCC1)C(=O)C(C)(C)O2,-7,-4%,0%,?,-2%,0%
COc1ccccc1/C=N/NC(=O)c1ccccc1Cl,-1,-1%,-31%,?,-14%,-1%
CCCC[n+]1ccn(-c2nc3ccccc3nc2[N-]S(=O)(=O)c2ccc(Br)cc2)c1,1,7%,14%,?,18µM*,?
COc1ccc2c(c1)C(CC(=O)NN)CCC2 (configuration not stated),1,.,.,.,13µM*,2.3µM*
CCN(CC)CCn1c(NCc2ccc(C)o2)nc2ccccc21,-7,3%,0.5µM*,0%,-6%,6%
Cc1ccc(C(=O)c2cc([N+](=O)[O-])ccc2N2CCOCC2)cc1C,2,-6%,3%[10 µM],2%,.,?
CC1CCc2c(sc3[nH]c(=S)n(C)c(=O)c23)C1 (configuration not stated),10,0.89µM*,0.56µM*,12%,10µM*,21%
